For this assay, the target named is Ubiquitin carboxyl-terminal hydrolase 2 (Homo sapiens) (UniProt O75604). The assay can be described thus: Confirmation Assay for Inhibitors of Ubiquitin-specific Protease USP2a Using CHOP2 as the Reporter. Further: nearly all actives have a fitted effect of over 55% in size. Summed up:
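Ub-CHOP2 cleavage coupled to reporter activation was read by fluorescence after 60 min at RT, with 25 nM final Ub-CHOP2 and substrate. Enzyme (10 nM final USP2 core) first sat 30 min with compound; data were normalized to NEM and fitted to concentration-response curves.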

Records with an inconclusive call do not appear. Entries that show only a call come without a potency. Calls of active or inactive are those of the source. The call rests on the fitted dose curve; in most records, active means well fitted inhibition curve with a large enough effect; inconclusive means small, poorly fitted or top-dose-only effect, or effect the other way; inactive means flat fitted curve, though single readings scatter.
Potency means the concentration at half of the fitted maximal effect.

Ubiquitin carboxyl-terminal hydrolase 2 (Homo sapiens), sequence (O75604 whole entry, looked up): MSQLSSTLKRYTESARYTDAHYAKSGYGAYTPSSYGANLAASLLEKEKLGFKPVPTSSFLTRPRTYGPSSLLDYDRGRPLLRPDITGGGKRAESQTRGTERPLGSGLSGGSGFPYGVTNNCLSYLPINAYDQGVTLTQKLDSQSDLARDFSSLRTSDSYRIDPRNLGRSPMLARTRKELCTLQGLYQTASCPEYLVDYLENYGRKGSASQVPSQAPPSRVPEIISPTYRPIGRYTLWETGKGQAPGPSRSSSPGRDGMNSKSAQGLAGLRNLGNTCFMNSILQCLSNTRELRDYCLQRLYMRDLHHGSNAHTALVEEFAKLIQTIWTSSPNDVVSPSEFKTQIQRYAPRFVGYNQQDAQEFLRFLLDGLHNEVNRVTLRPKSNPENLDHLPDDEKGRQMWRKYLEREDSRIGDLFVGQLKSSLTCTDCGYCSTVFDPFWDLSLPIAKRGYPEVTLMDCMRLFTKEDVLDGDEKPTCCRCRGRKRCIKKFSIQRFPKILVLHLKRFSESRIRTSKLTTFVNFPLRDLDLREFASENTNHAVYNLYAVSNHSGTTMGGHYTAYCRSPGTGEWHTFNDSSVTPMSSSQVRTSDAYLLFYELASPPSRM

Take `Cc1ccc(S(=O)(=O)Cc2ccc(C(=O)N3CCN(c4ccccn4)CC3)o2)cc1`: the Potency result was “inactive”. Turning to `Cc1cc(-c2csc(NC(=O)c3ccc(=O)[nH]c3)n2)c(C)n1Cc1ccccc1`, the Potency entry is “inactive”. Regarding `CCC(C)NC(=O)CSC1=Nc2ccccc2C2=NC(c3ccccc3)C(=O)N12` (stereo unspecified), the Potency entry was “inactive”. In the case of `c1ccc(Nc2c3c(nc4ncnn24)CCC3)cc1` it was “inactive”; in that of `COc1cccc(N2CCN(C(=O)CN(C)S(=O)(=O)c3ccc4c(c3)CCC(=O)N4)CC2)c1`, “inactive”; in that of `CCOc1ccc2[nH]c(=O)c(CN(Cc3nnnn3Cc3ccco3)C3CCCCC3)cc2c1`, “inactive”. Consider `COc1ccc(NC(=O)CSc2nnc(-c3ccccc3Cl)n2Cc2ccco2)c(OC)c1`, for which the Potency result is “inactive”.

Regarding `Cc1ccc(/C(N)=N/OC(=O)Oc2ccccc2)cc1`, the Potency result is “inactive”.

Turning to `CS(=O)(=O)c1ccc(C(=O)Nc2nc(-c3ccco3)c(-c3ccco3)s2)cc1`, the Potency result was “inactive”. In the case of `Cn1c(=O)c2c(nc(CN3CCN(C(=O)c4ccco4)CC3)n2CCCc2ccccc2)n(C)c1=O` it was “inactive”. As to `O=C(COC(=O)c1ccc(NS(=O)(=O)c2cccs2)cc1)Nc1nc2c(F)c(F)c(F)cc2s1`, the Potency is 6.56 µM (active). In the case of `COC(=O)CCC/C=C1/SCC(NC(=O)c2ccccc2)C1=O` (stereo unspecified) it was “inactive”.

As for `O=C1c2ccccc2CCC12N=NCC2c1ccc(Br)cc1` (stereo unspecified), the Potency result is “inactive”.

Regarding `O=c1oc2c(CN3CCCCC3)c(O)ccc2c2c1CCCCC2`, the Potency result is “inactive”. In the case of `Cc1ccccc1NC(=O)CSc1nnc(-c2ccco2)c(-c2ccco2)n1` it was “inactive”; in that of `CC(C)n1c(/C=C/[C@H](O)C[C@H](O)CC(=O)O)c(-c2ccc(F)cc2)c2ccccc21`, “inactive”. For `O=C(c1ccccc1)N1CCN(C(=O)N2CCCCC2)CC1`, the Potency entry was “inactive”. In the case of `Cc1c(N=C/C=C2\N(C)c3ccccc3C2(C)C)c(=O)n(-c2ccccc2)n1C` it was “inactive”. On to `CC(C)Oc1ccc(C(=O)Nc2ccc(N3CCCC3)cc2)cc1`, for which the Potency result is “inactive”. As for `CC(C)(C)C1C=C(Sc2ccccc2)C(=O)O1` (stereo unspecified), the Potency entry was “inactive”. With `COc1ccc(CNS(=O)(=O)c2ccc(S(=O)(=O)N3CCCCC3)cc2)cc1`, the Potency result is “inactive”. For `N#CCC(=O)Nc1ccc(C(=O)OCC(=O)NCc2ccc3c(c2)OCO3)cc1`, the Potency result is “inactive”. In the case of `C#CCOCCOCCOCCNc1nc(N2CCN(C(=O)CCCCCCCCCCNC(=O)[C@H](CCCCN)n3cc(CCO)nn3)CC2)nc(N2CCN(C(=O)CCCCCCCCCCNC(=O)[C@H](CCCCN)n3cc(C[C@@H](C)CC)nn3)CC2)n1` it was 8.26 µM (active). For `Cc1ccc(-c2nc(N/N=C/c3ccncc3)c3ccccc3n2)cc1`, the Potency result was “inactive”. Then `Cc1nc2ccccc2c2oc(C(=O)NCCN3CCN(C)CC3)cc12`, with “inactive”; and `O=C(c1cccc(F)c1)N1CCN(S(=O)(=O)c2ccccc2)CC1`, with “inactive”. In the case of `O=[N+]([O-])/C(C(Cl)=C(Cl)Cl)=C(\Sc1ccccc1)N1CCCCC1` it was “inactive”; in that of `CCO[C@H]1OC(C(=O)N2CCCCCCC2)=C[C@@H](c2ccc(C(F)(F)F)cc2)[C@@H]1CCCO`, “inactive”. With `O=C(Cc1ccc(S(=O)(=O)N2CCOCC2)s1)NCCC(c1ccccc1)c1ccccc1`, the Potency entry was “inactive”.

Consider `Cc1ccc(C(=O)O/N=C/c2c(C(F)(F)F)nn(C)c2Sc2ccc(Cl)cc2)cc1`, for which the Potency entry is “inactive”. On to `CCOc1ccccc1C(=O)Nc1nnc(C(C)C)s1`, for which the Potency result is “inactive”. Turning to `Cc1ccc(C(=O)COC(=O)CNC(=O)CN2C(=O)c3ccccc3C2=O)cc1`, the Potency result is “inactive”.

As to `COc1ccccc1-n1c(SCC(=O)Nc2ccc(C)cc2)nc(O)cc1=O`, the Potency result was “inactive”.

With `O=C(CSc1nccc(=O)[nH]1)N1N=C2/C(=C/c3ccco3)CCCC2C1c1ccco1` (stereo unspecified), the Potency result is “inactive”. As to `O=C1Nc2ccc(S(=O)(=O)N3CCCCCC3)c3cccc1c23`, the Potency result is “inactive”. In the case of `COc1ccc(CCN2CC(C#N)=C3c4cc(OC)c(OC)cc4CCN3C2)cc1OC` it was “inactive”; in that of `COc1ccc(S(=O)(=O)N(C)CC(=O)Nc2cccc(C(C)=O)c2)cc1Cl`, “inactive”; in that of `COc1ccc(-c2nc(C#N)c(NCC3CCCO3)o2)cc1OC` (stereo unspecified), “inactive”. On to `Cc1nc(N(C)C)c2sc(=S)n(C)c2n1`, for which the Potency result is “inactive”. On to `Cc1cc(N2CCOCC2)nc(SCC(=O)c2ccc(Cl)cc2)n1`, for which the Potency result is “inactive”. Then `CC(C)OCCCNC(=O)c1c(N)n(/N=C/c2ccccn2)c2nc3ccccc3nc12`, with “inactive”; and `COC(=O)c1nnn(-c2nonc2N)c1CSc1ccccn1`, with “inactive”; and `O=C(C1CCCN(S(=O)(=O)c2cccc3cccnc23)C1)N1CCN(c2ccccc2F)CC1` (stereo unspecified), with “inactive”.

With `CC(C)(C)[C@H]1COC(=O)[C@@H](Cc2ccc(F)cc2)C/C=C\C[C@@H](CC(=O)N[C@@H](CO)Cc2ccccc2)C(=O)N1`, the Potency entry is “inactive”. With `CCOC(=O)CCCNC(=O)COC(=O)c1cccc(C)c1O`, the Potency entry is “inactive”. In the case of `COc1ccc(Cl)cc1S(=O)(=O)Nc1cccc(C(=O)O)c1` it was “inactive”; in that of `Cn1c(C(=O)NCCCN2CCN(c3ccccc3F)CC2)cc2c(=O)n(C)c3ccccc3c21`, “inactive”. Regarding `COc1ccccc1NC(=O)N1CCN(c2ccccn2)CC1`, the Potency result was “inactive”. As to `Cc1ccc(NC(=O)c2cc(-c3ccco3)nc3ccccc23)cc1S(=O)(=O)N1CCOCC1`, the Potency is 11.7 µM (active).

Consider `O=C1/C(=C/C=C/c2ccco2)SC(=S)N1NS(=O)(=O)c1ccccc1`, for which the Potency is 8.26 µM (active). Then `CCOC(=O)N1CCN(C(=O)CN(c2cccc(C)c2)S(=O)(=O)c2ccccc2)CC1`, with “inactive”. Then `CC1=NC(C(F)(F)F)(C(F)(F)F)C2=C(CC(C)(C)CC2=O)N1Cc1ccco1`, with “inactive”. Then `O=C(CSc1ncn[nH]1)Nc1ccc(Br)cc1F`, with “inactive”; and `COC(=O)C1CCN(C(=O)c2cc(-c3ccco3)nc3ccccc23)CC1`, with 13.1 µM (active). Turning to `Cc1ccc(C(=O)N/C(=C/c2ccco2)C(=O)Nc2cccc(C(=O)O)c2)cc1`, the Potency entry was “inactive”. Then `O=C(NNC(=O)c1cc2ccccc2cc1O)Nc1ccccc1F`, with “inactive”; and `O=c1/c(=C/c2ccco2)sc2n1CN(c1cccc(Br)c1)CN=2`, with “inactive”. On to `O=C1/C(=C/C=C/c2ccco2)SC(=S)N1c1ccc(O)cc1`, for which the Potency was 5.21 µM (active). In the case of `COc1ccc(-c2noc(CSc3nnc(Cc4ccccc4)n3-c3ccc(Cl)cc3)n2)cc1` it was “inactive”; in that of `C[C@@H]1CN([C@H](C)CO)C(=O)c2cc(NS(=O)(=O)c3ccc(F)cc3)ccc2O[C@@H]1CN(C)Cc1ccc(Cl)c(Cl)c1`, “inactive”; in that of `NC(=O)C[C@@H]1N[C@]2(C(=O)Nc3ccccc32)[C@@H]2C(=O)N(c3cc(C(F)(F)F)ccc3Cl)C(=O)[C@H]12`, “inactive”. In the case of `O=C(CSc1ccc2nnc(-c3cccc(F)c3)n2n1)N1CCCc2ccccc21` it was “inactive”. Turning to `Cc1ccc(C(=O)NCc2ccc3c(c2)OCO3)cc1N1CCCC1=O`, the Potency result is “inactive”. On to `COc1cccc(NC(=O)c2ccccc2-c2nc(-c3cccc(C)c3)no2)c1`, for which the Potency entry was “inactive”. In the case of `Cc1ccc(S(=O)(=O)N2[C@@H](c3ccc(C(C)(C)C)cc3)C(C(=O)O)=CC[C@H]2c2ccc(C(C)C)cc2)cc1` it was 9.27 µM (active); in that of `O=C(CSc1ccc(Br)c2cccc(Cl)c12)Nc1ccc(S(=O)(=O)Nc2nccs2)cc1`, 9.27 µM (active).

Take `CN(C)CCOCCP(=O)(c1ccccc1)c1ccccc1`: the Potency entry is “inactive”.

Take `CCC(=O)Nc1c2c(nn1-c1ccc(F)cc1)CS(=O)C2` (stereo unspecified): the Potency result is “inactive”. Then `O=C(NC1CCCC1)C1C2C=CC(C2)C1C(=O)N1CCOCC1` (stereo unspecified), with “inactive”.

Consider `COC(=O)c1cc2sc(Cl)cc2n1Cc1nc(-c2ccccc2)oc1C`, for which the Potency entry is “inactive”. Then `COc1cc(OC)cc(-c2c(C#Cc3ccsc3)c3cc(-c4ccc(OC)c(OC)c4)ccc3n2C)c1`, with “inactive”.
